In the library only some 1.4% were active in any assay of this set; here they are far more common.
S-ASM inh = inhibitors of human secretory acid sphingomyelinase; placental ASM, HMU-PC fluorogenic substrate, 60 min; Potency, µM (titrated, usually from 57.5 µM), inactives show top-dose activity change, negative = inhibition, most hits filed as inhibitors; hit rate 0.006% among 340,000; note: potency is the fitted concentration of half-maximal effect
Target sequence (P17405 47-631 limits assumed): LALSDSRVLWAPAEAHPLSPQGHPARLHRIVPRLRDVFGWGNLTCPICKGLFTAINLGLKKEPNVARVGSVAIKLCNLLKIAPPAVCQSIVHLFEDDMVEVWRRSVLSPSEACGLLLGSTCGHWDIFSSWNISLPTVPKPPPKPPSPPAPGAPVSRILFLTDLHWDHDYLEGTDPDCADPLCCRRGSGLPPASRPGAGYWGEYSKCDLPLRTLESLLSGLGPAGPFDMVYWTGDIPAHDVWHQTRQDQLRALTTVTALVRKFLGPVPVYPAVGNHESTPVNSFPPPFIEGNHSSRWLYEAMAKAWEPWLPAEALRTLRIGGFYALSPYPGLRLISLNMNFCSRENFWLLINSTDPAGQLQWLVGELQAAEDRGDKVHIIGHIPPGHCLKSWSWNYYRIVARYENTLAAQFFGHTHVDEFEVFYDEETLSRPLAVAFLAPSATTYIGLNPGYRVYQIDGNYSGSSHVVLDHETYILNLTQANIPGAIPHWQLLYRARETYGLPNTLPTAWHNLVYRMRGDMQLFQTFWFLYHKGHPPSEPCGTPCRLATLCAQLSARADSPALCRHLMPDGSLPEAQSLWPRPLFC
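Fluorescence read-out (Ex 386 nm, Em 447 nm) after stopping the reaction at pH 10. Enzyme: ASM from human placenta; substrate HMU-PC0, 9 uM final; 60 min, 37 °C. Compound preincubation 10 min, ambient temperature.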
uPA generation = cell surface uPA generation inhibition; cell surface uPA generation assay, qHTS; hit rate 0.31% among 330,000; Potency, µM (highest dose often 38.3 µM), for the others: at the highest dose activity change, negative = inhibition, hits mostly inhibitors; active = well fitted inhibition curve with a large enough effect; inconclusive = small, poorly fitted or top-dose-only effect; inactive = no such curve, though single readings can be large or run the other way; tested in mouse RAW 264.7 cells; note: potency is the fitted concentration of half-maximal effect; % is set by controls: 0 for no effect and ±100 for the full control effect; nearly all actives have a fitted effect of over 55% in size
KCNH2 3.1 inh = KCNH2 3.1 (human) potassium channel inhibition; U2OS KCNH2 3.1, thallium flux FluxOr; active compounds read low; activity change, % (tested at about 1.8 µM); hit rate 0.95% among 340,000;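 active = maximum activity change below -70%; inconclusive = maximum activity change from -70% to -50%; inactive = maximum activity change above -50%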;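 note: thallium influx rate constant from kinetic fluorescence after stimulation buffer; % is set by controls: 0 for no effect and ±100 for the full control effect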
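We transduce U2OS cells with the mutant 3.1 virus, culture them overnight, load FluxOr with Red40 quencher for 45 min, then add stimulation buffer and read kinetically for 2 min to derive a normalized rate constant.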
MmCpn inh = inhibitors of Methanococcus maripaludis chaperonin TRiC (MmCpn) | purified Mm-Cpn ATPase, ADP Transcreener TR-FRET | Potency, µM (doses to about 76.9 µM), without a hit: top-dose activity, negative = inhibition, usual class: inhibitors | hit rate 0.031% among 330,000 | AID 504842; note: potency is the fitted concentration of half-maximal effect; % is set by controls: 0 for no effect and ±100 for the full control effect; nearly all actives have a fitted effect of over 80% in size
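TR-FRET (320 nm excitation; 590 and 665 nm emission) reports ADP made from 10 uM ATP by 25 nM enzyme; compounds were preincubated 10 min, reaction run 30 min, both at 37°C.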
p53 reactivation = re-activators of mutant p53. H1299 p53-A138V BP100-luciferase reporter, luminescence, 24 h. Potency, µM (doses to about 92.2 µM), without a hit: top-dose activity change, positive = activation, actives largely listed as activators. hit rate 0.063% among 320,000. AID 504706; note: potency is the fitted concentration of half-maximal effect; % of control where 0% means no effect; nearly all actives have a fitted effect of over 45% in size
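p53-null H1299 cells stably carrying temperature-sensitive p53-A138V and a BP100-luciferase reporter were pinned with compounds (4-point, 1:5 series) and held 24 hrs at 37 deg C. Luminescence was read 10 min after detection reagent.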
hERG WT inh = blocks the wildtype human KCNH2 potassium channel. U2OS, BacMam KCNH2, thallium flux FluxOr; active compounds read low. activity change, % at 1.84 µM. hit rate 0.37% among 340,000;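 active = maximum activity change below -70%; inconclusive = maximum activity change between -70% and -50%; inactive = maximum activity change above -50%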; note: % is set by controls: 0 for no effect and ±100 for the full control effect
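U2OS cells transduced with wild-type KCNH2 virus are loaded with FluxOr dye for 45 min, and thallium flux is measured in kinetic reads before and after stimulation buffer. Rate constants are normalized to DMSO controls.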
The depositor's hits bear a star; u = inconclusive; x = no result shown; [ ] = dose if it differs, or a comment. Unless noted, calls come from the whole dose curve; as a rule, active = well fitted curve in the direction sought with a large enough effect; inconclusive = small, poorly fitted or top-dose-only effect, or another doubt; inactive = no such curve, though single readings can be large; an effect the other way counts as inactive or inconclusive.

SMILES	S-ASM inh	uPA generation	KCNH2 3.1 inh	MmCpn inh	p53 reactivation	hERG WT inh
CC(C)(C)OC(=O)[C@H](Cc1ccccc1)NC(=O)c1nc[nH]c1C(=O)NCc1ccccc1	-6%	13%	-107*	x	0%	0
CCC(C)(C)C1CCC2(CC1)NC(=O)N(CC(=O)N1CCN(c3ccccc3OC)CC1)C2=O (stereo not given)	x	x	-12	x	x	11
S=C(Nc1ccc2c(c1)OCO2)N1CCN(Cc2ccco2)CC1	1%	4.5µM*	0	-8%	0%	6
CC(C(=O)NCCN1CCOCC1)(c1ccccc1)c1ccccc1	0%	1%	1	0%	0%	3
Cc1ccc(C(=O)Nc2ccc(N3CCN(C)CC3)cc2)cc1	4%	2%	-13	-4%	13%	17
CC1CCCN(c2ccc([N+](=O)[O-])cc2C(=O)c2ccccc2)C1 (stereo not given)	-15%	0.16µM*	-1	1%	4%	2
Cc1cccc(C)c1NC(=O)CN	1%	5%	-15	-1%	-3%	3
COc1cc(NC(=O)c2cc(-c3ccco3)on2)c(OC)cc1Cl	15%	x	-81*	-5%	-14%	-26
Cc1nc([N+](=O)[O-])c(Br)n1Cc1ccccc1	0%	10µM*	15	-1%	-16%	-5
Cc1cccc(NC(=S)Nc2cccc(C)n2)n1	-4%	3%	-147*	1%	4%	13
Nc1cc(OC(=O)c2cccs2)nn1S(=O)(=O)c1ccc(F)cc1	-4%	-3%	-212*	1%	4%	5
COCC(=O)N1CCC(Oc2ccc(C(=O)NCc3cc(C)n(C)n3)cc2)CC1	1%	21%	2	-3%	8%	-15
Cc1ccc(Oc2ncnc(N)c2[N+](=O)[O-])cc1	-2%	4%	6	1%	6%	3
O=C(CSc1nc2ccccc2c(=O)n1-c1ccc(F)cc1F)c1c[nH]c2ccccc12	-11%	7%	0	-4%	-4%	-122*
Cn1c(=O)c2[nH]c(C3CC3)nc2n(C)c1=O	6%	0%	-24	x	x	-13
O=C(CC1SCCNC1=O)NCc1ccccc1 (stereo not given)	x	x	-10	x	x	-2
COC(=O)c1ccc(OC(=O)c2ccc(OCc3c(C)noc3C)c(OC)c2)cc1	x	x	x	2%	-3%	x
CC(C)NC(=O)c1ccc2c3n(nc2c1)-c1ccccc1CO3	6%	0.79µM*	0	0%	3%	0
CCOc1ccc(C(=O)N2CCN(c3ccccc3)CC2)cc1OCC	-1%	-4%	-4	-1%	-1%	10
CSc1nc2ccc(NC(=O)c3ccc(F)c(F)c3)cc2s1	0%	0%	-1	-1%	5%	15
O=C(COC(=O)c1ccc(Cl)c(S(=O)(=O)N2CCN(c3ccc(F)cc3)CC2)c1)Nc1cccc(Cl)c1	x	1%	-82*	-2%	-11%	-16
CN1N=C2c3ccccc3CCC2C1c1ccc(F)cc1 (stereo not given)	-3%	0%	-2	0%	20%	0
Cc1ccc(C)c(N(C(=O)CNC(=O)c2ccco2)C(C(=O)NCC2CCCO2)c2ccccc2)c1 (stereo not given)	-2%	-1%	-75*	0%	-5%	-5
COc1cc(CCC(=O)OCC(=O)c2ccc[nH]2)cc(OC)c1OC	8%	u	-2	0%	-4%	-94*
Cc1ccc(C2N(c3ccccc3)C(=S)N3CCCN23)cc1 (stereo not given)	2%	-2%	2	2%	-5%	5
SMILES	S-ASM inh	uPA generation	KCNH2 3.1 inh	MmCpn inh	p53 reactivation	hERG WT inh
FC(F)(F)c1ccc(CN2C[C@@H]3C(c4ccc(C(F)(F)F)cc4)C4(c5cccnc5)CC3(C4)[C@H]2c2ccccc2)cc1 (stereo not given in full)	0%	8%	-16	-4%	2%	-2
CO/N=C/c1cccn1-c1nccc(OC)c1C#N	-3%	0%	-190*	5%	4%	-196*
COC(=O)c1cc(O)cc(OC)c1Oc1cc(C)cc(O)c1C(=O)O	2%	0.89µM*	-11	-5%	9%	0
O=C(COC(=O)c1nc(Cl)ccc1Cl)c1ccccc1Cl	0%	2%	-2	-1%	3%	-1
CN1CCN(c2ccc(S(=O)(=O)N3CCOCC3)cc2NC(=O)C2CCCCC2)CC1	4%	-36%	13	x	x	-7
O=C(COC(=O)c1ccc[nH]c1=O)Nc1ccc(N2CCCCC2)cc1	9%	u	-9	-1%	-18%	-3
Cc1ccc(NC(=O)c2c(C(=O)Nc3ccccc3)sc3nc(C)cc(=O)n23)cc1	-10%	1%	-103*	-5%	0%	4
C(=N\NC1=Nc2cccc3cccc1c23)/c1ccccc1	u	5%	0	-4%	50µM*	-9
O=C(NC1c2ccccc2Oc2ccccc21)c1ccc([N+](=O)[O-])cc1	0%	-6%	-100*	x	x	u
CSc1ccc(-c2sc(Nc3ccccc3)n[n+]2-c2ccc(F)cc2)cc1	-8%	-8%	-34	u	x	-20
CC1=C(C(=O)N2CCOCC2)CC(CC(=O)NCC2CCCCC2)C(=O)N1CCC1=CCCCC1 (stereo not given)	x	x	11	x	x	3
C=CCSc1nc2ccccc2c(=O)n1C1CCOC(C)(C)C1 (stereo not given)	-2%	1%	9	-2%	-2%	4
Cc1ccc(/C=C/C(=O)c2ccccc2)cc1	-2%	x	x	-2%	u	x

Screening data as filed in PubChem.
